Laboratory results from PubChem BioAssay (NCI).
This is part of a sample that, as a whole, favours compounds with a hit. Of some 83,000 tested, about 20% had one in any assay.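 96-well plates, one dose, 48 hours. Percent growth reported; active if below 10.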 Activity calls are given as the source filed them.

Legend:
Experiment in all cases: NCI-60 one-dose screen, 48 h (100 = growth as untreated, 0 = no growth, -100 = all killed)
Settings in all cases: 10 µM unless noted
HCT-15 colon = system: HCT-15 colon
HT29 colon = system: HT29 colon
SNB-75 CNS = system: SNB-75 CNS
SNB-19 CNS = system: SNB-19 CNS
U251 CNS = system: U251 CNS
PC-3 prostate = system: PC-3 prostate
SK-MEL-5 melanoma = system: SK-MEL-5 melanoma
UACC-62 melanoma = system: UACC-62 melanoma
LOX IMVI melanoma = system: LOX IMVI melanoma
SK-MEL-28 melanoma = system: SK-MEL-28 melanoma
SK-MEL-2 melanoma = system: SK-MEL-2 melanoma
EKVX NSCLC = system: EKVX NSCLC
SN12C renal = system: SN12C renal
UO-31 renal = system: UO-31 renal
TK-10 renal = system: TK-10 renal
ACHN renal = system: ACHN renal
CAKI-1 renal = system: CAKI-1 renal
A498 renal = system: A498 renal
CCRF-CEM leukemia = system: CCRF-CEM leukemia
MOLT-4 leukemia = system: MOLT-4 leukemia

Measured: growth

Cc1ccc(S(=O)(=O)OCC#CCOS(=O)(=O)c2ccc(C)cc2)cc1
inactive: HCT-15 colon 72.3% | HT29 colon 50.3% | SNB-19 CNS 70.1% | U251 CNS 22.6% | PC-3 prostate 70.4% | SK-MEL-5 melanoma 59.4% | UACC-62 melanoma 42.4% | SK-MEL-28 melanoma 74.9% | SK-MEL-2 melanoma 66.4% | EKVX NSCLC 60.9% | SN12C renal 64.1% | TK-10 renal 101% | ACHN renal 49.5% | A498 renal 85.9% | MOLT-4 leukemia 46.3%
active: SNB-75 CNS 5% | LOX IMVI melanoma -35.8% | UO-31 renal -87.1% | CAKI-1 renal -82.9% | CCRF-CEM leukemia 7.43%

Oc1ccc(-c2nc3ccc4[nH]ncc4c3c3c2CCCC3)c(F)c1
inactive: HCT-15 colon 15.8% | HT29 colon 42.5% | SNB-75 CNS 17% | SNB-19 CNS 60.5% | U251 CNS 38.3% | PC-3 prostate 33.8% | UACC-62 melanoma 11.7% | LOX IMVI melanoma 27.8% | SK-MEL-28 melanoma 17.5% | EKVX NSCLC 38.3% | SN12C renal 44.8% | UO-31 renal 17.5% | TK-10 renal 29.2% | ACHN renal 11.9% | CAKI-1 renal 13% | A498 renal 30.1% | CCRF-CEM leukemia 12%
active: SK-MEL-5 melanoma 3.31% | SK-MEL-2 melanoma -13.3% | MOLT-4 leukemia 2.01%

COCCn1cc(-c2nc(-c3cc4cccnc4n3C)cs2)c2ccccc21
inactive: HCT-15 colon 21.5% | HT29 colon 12.9% | SNB-75 CNS 61.3% | SNB-19 CNS 63.5% | U251 CNS 33.3% | PC-3 prostate 27.5% | UACC-62 melanoma 46.2% | LOX IMVI melanoma 38.7% | SK-MEL-28 melanoma 73.1% | SK-MEL-2 melanoma 18.7% | EKVX NSCLC 19.8% | SN12C renal 59.1% | UO-31 renal 52.1% | TK-10 renal 44.2% | ACHN renal 54.9% | CAKI-1 renal 60.7% | A498 renal 33.2% | MOLT-4 leukemia 26.6%
active: SK-MEL-5 melanoma 2.5%

Nc1nc2ccccc2c2c(=O)c3cc(Cl)ccc3sc12
inactive: HCT-15 colon 96.8% | HT29 colon 102% | SNB-75 CNS 91.2% | SNB-19 CNS 96.1% | U251 CNS 98.5% | PC-3 prostate 90.7% | SK-MEL-5 melanoma 96.5% | UACC-62 melanoma 93.4% | LOX IMVI melanoma 103% | SK-MEL-28 melanoma 109% | SK-MEL-2 melanoma 106% | EKVX NSCLC 91.4% | SN12C renal 94.9% | UO-31 renal 86.6% | TK-10 renal 109% | ACHN renal 99.8% | CAKI-1 renal 87.8% | A498 renal 107% | CCRF-CEM leukemia 101% | MOLT-4 leukemia 105%

C=CN(C(=O)N1CCN(c2cc3c(cc2F)c(=O)c(C(=O)O)cn3C2CC2)CC1)c1nc(-c2ccccc2)cs1
active: CAKI-1 renal -82.3%
inactive: HCT-15 colon 102% | HT29 colon 93.1% | SNB-75 CNS 109% | SNB-19 CNS 96% | U251 CNS 101% | PC-3 prostate 91.1% | SK-MEL-5 melanoma 95.7% | UACC-62 melanoma 86% | LOX IMVI melanoma 77.5% | SK-MEL-28 melanoma 101% | SK-MEL-2 melanoma 88.3% | EKVX NSCLC 109% | SN12C renal 92.8% | UO-31 renal 84.7% | TK-10 renal 105% | ACHN renal 91.1% | A498 renal 76% | CCRF-CEM leukemia 93.2% | MOLT-4 leukemia 88.2%

COc1ccc(NC(=O)c2ccc(Nc3ncnc4c3cnn4-c3cccc(F)c3)cc2)cc1
inactive: HCT-15 colon 102% | HT29 colon 104% | SNB-75 CNS 93.9% | SNB-19 CNS 94.7% | U251 CNS 103% | PC-3 prostate 96.3% | SK-MEL-5 melanoma 98.4% | UACC-62 melanoma 94.8% | LOX IMVI melanoma 96% | SK-MEL-28 melanoma 113% | SK-MEL-2 melanoma 104% | EKVX NSCLC 101% | SN12C renal 95.7% | UO-31 renal 88.6% | TK-10 renal 103% | ACHN renal 99.6% | CAKI-1 renal 90.8% | A498 renal 57.3% | CCRF-CEM leukemia 97.2% | MOLT-4 leukemia 100%

O=[N+]([O-])c1ccccc1Nc1ccc2ccccc2c1
inactive: HCT-15 colon 93.5% | HT29 colon 94.1% | SNB-75 CNS 62.9% | SNB-19 CNS 89.8% | U251 CNS 92.7% | PC-3 prostate 92.3% | SK-MEL-5 melanoma 98.6% | UACC-62 melanoma 79.5% | LOX IMVI melanoma 92.5% | SK-MEL-28 melanoma 101% | SK-MEL-2 melanoma 104% | EKVX NSCLC 87.7% | SN12C renal 98.9% | UO-31 renal 59.4% | TK-10 renal 99.7% | ACHN renal 99.2% | CAKI-1 renal 78.3% | A498 renal 59.9% | CCRF-CEM leukemia 92.3% | MOLT-4 leukemia 76.8%

COc1ccc(/C=C2\c3cc(OC)c(OC)c(OC)c3CC[C@@H]2O)cc1F
active: A498 renal 8.33%
inactive: HCT-15 colon 20.7% | HT29 colon 11.9% | SNB-75 CNS 14.5% | SNB-19 CNS 42.4% | U251 CNS 20.1% | PC-3 prostate 23.1% | SK-MEL-5 melanoma 23.8% | UACC-62 melanoma 34.2% | LOX IMVI melanoma 37.3% | SK-MEL-28 melanoma 70.1% | SK-MEL-2 melanoma 41.6% | EKVX NSCLC 44.1% | SN12C renal 53.2% | UO-31 renal 47.7% | TK-10 renal 57.9% | ACHN renal 43% | CAKI-1 renal 48.4% | CCRF-CEM leukemia 12.8% | MOLT-4 leukemia 21.5%

O=C(/C=C/c1ccccc1)N(C1CCCCC1)C1CCCCC1
inactive: HCT-15 colon 86.3% | HT29 colon 68.6% | SNB-75 CNS 81.4% | SNB-19 CNS 87.7% | U251 CNS 84.3% | PC-3 prostate 60.2% | SK-MEL-5 melanoma 89.9% | UACC-62 melanoma 75% | LOX IMVI melanoma 92.3% | SK-MEL-28 melanoma 97.9% | SK-MEL-2 melanoma 82.9% | EKVX NSCLC 85.1% | SN12C renal 97.3% | UO-31 renal 97% | TK-10 renal 112% | ACHN renal 86% | CAKI-1 renal 66.8% | A498 renal 93.4% | CCRF-CEM leukemia 79.6% | MOLT-4 leukemia 92.1%

CN(C)CCCC1(c2ccc(F)cc2)OCc2cc(-c3csc4ccccc34)ccc21 (stereo not drawn)
active: HCT-15 colon -59.7% | HT29 colon -29.2% | SNB-19 CNS -35.6% | U251 CNS -57.1% | SK-MEL-5 melanoma -45.7% | UACC-62 melanoma -86.3% | LOX IMVI melanoma -97.9% | SK-MEL-28 melanoma -84% | UO-31 renal 2.29% | ACHN renal 0.407% | CAKI-1 renal 4.7% | CCRF-CEM leukemia -14.3% | MOLT-4 leukemia -15.6%
inactive: SNB-75 CNS 29.7% | PC-3 prostate 30% | SK-MEL-2 melanoma 62.6% | EKVX NSCLC 55.3% | SN12C renal 39.7% | TK-10 renal 62.1% | A498 renal 90.2%

C=C(C)[C@@H]1CC[C@]2(C)[C@H](C=CC3=C4C[C@@](C)(CO)CC[C@]4(C)CC[C@]32C)[C@@]1(C)CCCN
active: HCT-15 colon -82% | HT29 colon -38.7% | SNB-75 CNS -6.45% | U251 CNS -64.5% | PC-3 prostate -34% | LOX IMVI melanoma -100% | SK-MEL-28 melanoma -79.8% | SK-MEL-2 melanoma -52.5% | SN12C renal -13.4% | TK-10 renal -68.4% | ACHN renal -94.9% | CAKI-1 renal -81.6% | CCRF-CEM leukemia 0.791% | MOLT-4 leukemia -10.5%
inactive: SNB-19 CNS 34.3% | SK-MEL-5 melanoma 17.5% | UACC-62 melanoma 77.6% | EKVX NSCLC 42.5% | UO-31 renal 47.2% | A498 renal 68.3%

O=C(C1=Cc2cc3ccccc3n2Cc2cnnn21)c1ccc(F)cc1
inactive: HCT-15 colon 95.8% | HT29 colon 112% | SNB-75 CNS 86.2% | SNB-19 CNS 94.1% | U251 CNS 98.2% | PC-3 prostate 92.3% | SK-MEL-5 melanoma 96% | UACC-62 melanoma 90.9% | LOX IMVI melanoma 98.8% | SK-MEL-28 melanoma 105% | SK-MEL-2 melanoma 103% | EKVX NSCLC 96.2% | SN12C renal 97.6% | UO-31 renal 88.6% | TK-10 renal 107% | ACHN renal 103% | CAKI-1 renal 90.9% | A498 renal 79.9% | CCRF-CEM leukemia 97.8% | MOLT-4 leukemia 89%

CC1(C)N=C(N)N=C(N)N1c1ccc(S(=O)(=O)Nc2nccs2)cc1
inactive: HCT-15 colon 103% | HT29 colon 102% | SNB-75 CNS 64.9% | SNB-19 CNS 98.2% | U251 CNS 103% | PC-3 prostate 93.7% | SK-MEL-5 melanoma 106% | UACC-62 melanoma 93.6% | LOX IMVI melanoma 100% | SK-MEL-28 melanoma 106% | SK-MEL-2 melanoma 106% | EKVX NSCLC 102% | SN12C renal 95.2% | UO-31 renal 89.5% | TK-10 renal 86.1% | ACHN renal 108% | CAKI-1 renal 94.3% | A498 renal 96.2% | MOLT-4 leukemia 103%

c1ccc(-c2ccc3c(c2)C2(CCNCC2)CN3)cc1
inactive: HCT-15 colon 99.6% | HT29 colon 96.5% | SNB-75 CNS 73.8% | SNB-19 CNS 101% | U251 CNS 102% | PC-3 prostate 86.9% | SK-MEL-5 melanoma 99.1% | UACC-62 melanoma 84.6% | LOX IMVI melanoma 89.9% | SK-MEL-28 melanoma 110% | SK-MEL-2 melanoma 93.4% | EKVX NSCLC 75.9% | SN12C renal 98.7% | UO-31 renal 66.1% | TK-10 renal 125% | ACHN renal 93% | CAKI-1 renal 93% | A498 renal 104% | CCRF-CEM leukemia 112% | MOLT-4 leukemia 85.7%

C=CCn1cc(-c2nc3ccccc3s2)c2cc(-c3ccc4c5c(cccc35)C(=O)N(CCO)C4=O)ccc21
inactive: HCT-15 colon 94.3% | HT29 colon 98.2% | SNB-75 CNS 98.9% | SNB-19 CNS 93.1% | U251 CNS 97.2% | PC-3 prostate 83.7% | SK-MEL-5 melanoma 96.1% | UACC-62 melanoma 94.9% | LOX IMVI melanoma 95.4% | SK-MEL-28 melanoma 110% | SK-MEL-2 melanoma 105% | EKVX NSCLC 81.3% | SN12C renal 89.2% | UO-31 renal 62.7% | TK-10 renal 138% | ACHN renal 94.5% | CAKI-1 renal 75.2% | A498 renal 113% | CCRF-CEM leukemia 104% | MOLT-4 leukemia 91.3%

O=c1oc2c(cnc3ccccc32)cc1-c1cccc(Cl)c1
inactive: HCT-15 colon 101% | HT29 colon 108% | SNB-75 CNS 95.6% | SNB-19 CNS 98.5% | U251 CNS 98.2% | PC-3 prostate 97.7% | SK-MEL-5 melanoma 107% | UACC-62 melanoma 96.1% | LOX IMVI melanoma 102% | SK-MEL-28 melanoma 105% | SK-MEL-2 melanoma 118% | EKVX NSCLC 99.1% | SN12C renal 98.3% | UO-31 renal 90.4% | TK-10 renal 118% | ACHN renal 104% | CAKI-1 renal 92% | A498 renal 83.1% | CCRF-CEM leukemia 76.5% | MOLT-4 leukemia 96.3%
